# Test results reported in the supplement of paper PMC5499739.
# Over roughly 16,000 sequences, “Z-score” has its median near -0.37; the highest 2% begin near 3.2. Shown is part of a subset that was picked to be rich in the highest values.
# System: RBM10 RRM1-ZnF (GST-tagged construct)
# Assay: RNAcompete 7-mer binding Z-score; higher = stronger binding preference
# Protocol: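 RNAcompete: 20 pmol GST-tagged RBM10 RNA-binding constructs were incubated with a designed RNA pool of about 241,000 sequences up to 41 nt (1.5 nmol) on glutathione beads for 30 min at 4 °C and washed. Bound RNAs were identified by microarray hybridisation. Each RNA 7-mer is scored by a one-sided Z-score of its enrichment, computed over probes that contain the 7-mer within longer pool sequences.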
row,Sequence,RNAcompete 7-mer binding Z-score
1,CCCACUG,-0.483
2,UAAACAA,-0.392
3,GAUAAGU,0.313
4,CGCCAUA,-0.594
5,AGGGGAC,2.18
6,UGGAUAA,1.15
7,ACGGUUG,1.78
8,AGGAACU,-0.0155
9,GAGGGUG,3.75
10,AAACGGU,1.16
11,AGGAAUA,0.881
12,GACUGGG,2.42
13,UAGGUUG,2.09
14,AGGAGUG,2.91
15,AUCCGGU,-0.227
16,UAAGGGU,3.44
17,AGAAGGG,3.86
18,AGAGCGG,1.43
19,AGCUAAG,-0.035
20,GUGGGAU,3.68
21,GGGCAGA,2.45
22,GUCGUAG,0.056
23,GUAUGGG,4.25

row,Sequence,RNAcompete 7-mer binding Z-score
1,UGAGGAG,1.86
2,GUAUGUG,1.07
3,UGGGCAG,2
4,UAUCGAU,-0.513
5,AACGGGG,3.45
6,CUGCGCU,-0.633
7,AGGAACC,-0.139
8,GGGGGUG,4.02
9,GAGAUGG,3.54
10,UACAAGA,-0.295
11,CUGUACU,-0.743
12,UUGGGGC,1.95
13,UGGAUGC,1.17
14,AGUAGGU,1.68
15,AAGACUC,-0.561
16,UAGUCGA,-0.191
17,UGGAGGU,2.84
18,GUUCGGC,-0.0869
19,ACUUAGU,-0.435
20,ACGGGGG,3.27
21,AGCAUAA,-0.292
22,GCCAGAC,-0.386
23,GGGUGGC,2.89

row,Sequence,RNAcompete 7-mer binding Z-score
1,CGAGCGG,3.69
2,CUGGGCC,-0.0285
3,UCUGGGG,1.39
4,UAGGGUU,3.33
5,ACGGGGC,2.26
6,CAAGGAG,2.17
7,UCGUGGG,2.53
8,UGGAUGA,2.17
9,AAUAGGU,1.37
10,AAGGGCG,3
11,AUACAUA,-0.269
12,UGGGAUA,3.05
13,GUUCUAA,-0.552
14,GGGGGUA,3.99
15,ACUGGGG,1.89
16,AUUUUCG,-0.87
17,UGACUCA,-0.48
18,UAUAGGC,0.196
19,GGAGGUU,2.51
20,AAUAGGG,3.28
21,UGAAGAA,0.228
22,AUAAGGA,2.08
23,GCCAGAG,0.00729

row,Sequence,RNAcompete 7-mer binding Z-score
1,CACCGCG,0.069
2,AUGCAAG,0.472
3,CAGGUAG,2.32
4,GCGCCCC,-0.0934
5,CCGGGGG,1.54
6,UGUAGAG,0.923
7,ACAUCGA,-0.48
8,CAAGGGU,2.65
9,GAGGUGU,2.37
10,GAGGGCA,2.12
11,CGCGGGA,1.05
12,AACGGCA,0.42
13,GUAGUUC,-0.243
14,CAGUGGA,1.38
15,GAGUGGU,2.46
16,GGGGUAA,4.14
17,AGAUAAA,0.0463
18,GGAGCGG,4.52
19,AAGUGGU,1.82
20,AUUAAGG,1.2
21,AAAUGGG,4.08
22,AGAAUGG,3.27
23,UUUUGAU,-0.629

row,Sequence,RNAcompete 7-mer binding Z-score
1,CGGGGUC,2.14
2,CGGCUUG,-0.324
3,GAUCCUC,-0.883
4,AGUAGGG,4.16
5,UUUCGUA,-0.779
6,GGGAGCC,0.917
7,AAGGGUU,4.07
8,GAAAAGG,4.26
9,AUCCCGG,-0.513
10,AGCGGGG,4.14
11,AAUGCCC,-0.613
12,AUAGGGA,2.86
13,GACCAUU,-0.915
14,ACUACUG,-0.428
15,GGCGGGC,2.11
16,CUCGCAC,-0.587
17,GGGAACA,2.67
18,CGAGGGU,3.7
19,UUGGUUC,-0.344
20,CCGGAGC,0.0625
21,UCGGGGA,1.6
22,GACUUGA,-0.496
23,GGCGUGC,0.738

row,Sequence,RNAcompete 7-mer binding Z-score
1,AGAAAGG,4.58
2,AGGUAGC,0.803
3,CACCCUC,-0.578
4,ACAGGGC,1.84
5,CGUGCGG,1.09
6,AUGGAUG,3.28
7,GAUUGGC,0.953
8,UCAACAC,-0.461
9,AUGUGGU,1.52
10,UGGUGGA,2.86
11,CGGAAGC,0.283
12,CUGGUGG,1.64
13,GUCGGAA,0.8
14,AUAAGGG,3.77
15,GGAAUGG,4.85
16,AGUCCCA,-0.714
17,AUGACGC,-0.383
18,GUAGGGG,4.54
19,CGAAGGU,1.5
20,GCGGGUU,2.76
21,UUGUGGG,2.83
22,CAAAAGG,0.888
23,GUUUCGA,-0.396

row,Sequence,RNAcompete 7-mer binding Z-score
1,GGGAACG,3.67
2,GCGGUUG,1.42
3,CUACAUG,-0.591
4,AUGGAAA,2.57
5,GAUGGUG,3.27
6,UAGUAGU,-0.035
7,AAUGGGC,2.5
8,UCGGGUG,2.34
9,UAUGGCG,0.537
10,AUGGUGA,2.6
11,UGACCCC,-0.246
12,CCCUGUG,-0.327
13,GCCAGCG,-0.0544
14,GGUUGUG,2.29
15,ACCGUAU,-0.746
16,GCGGGAA,2.66
17,GAAGGGC,2.98
18,UAUAAUA,-0.412
19,GGGUGGG,4.82
20,CCUCUUA,-0.85
21,AAAAGGG,3.8
22,GCAUACU,-0.694
23,CCUUGUA,-0.733

row,Sequence,RNAcompete 7-mer binding Z-score
1,CGGGGAA,2.71
2,GGAAGGC,2.63
3,GUGUCCA,-0.457
4,GAGCGAG,3.42
5,UGGGUGG,4.14
6,AGGAAUG,2.25
7,GUGUGUC,0.137
8,GCGGGUG,3.17
9,GAUGUUA,-0.116
10,CAUAGGG,1.51
11,GGGUGGA,4.53
12,GCGUUUA,-0.535
13,GUCCGGU,0.082
14,GAUCAGA,0.316
15,GGGGUAG,4.61
16,CCACUCU,-0.711
17,UGAGGGA,4.02
18,GCAAGGU,1.94
19,AAGGGGC,3.13
20,GUGUGGA,2.98
21,GAUAUAU,-0.178
22,AUAAGGU,1.72
